Experimental data reported in PMC5540273 (PLoS ONE, 2017).

tested on: BTK; conditions: concentration: 1 μM, replicates: in singlicate; n = 1
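Also: KINOMEscan kinase panel screen.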

| SMILES | %Inh |
| --- | --- |
| NS(=O)(=O)CCc1cccc(Nc2nccc(-c3c(-c4cccc(NC(=O)c5c(F)cccc5F)c4)nn4ccccc34)n2)c1 [GSK336735] | 94.6% |
| COc1ccc(CNC(=O)NC2CCN(c3ccnc(Nc4ccc(OC)cc4)n3)C2)cc1 (centres unmarked) [GSK1379727] | 12% |
| c1ccc(-c2cc(-c3c[nH]nc3-c3ccccn3)ccn2)cc1 [GW576604] | 0% |
| Cn1cc(-c2ccc3c(c2)CCN3C(=O)Cc2ccccc2Cl)c2c(N)ncnc21 [GSK2608885] | 95.6% |
| Cc1nnc(-c2ccc3ncc(-c4ccc(S(C)=O)cc4)n3c2)o1 (centres unmarked) | 24% |
| Cc1ccc(NC(=O)c2ccnc(N3CCN(C)CC3)c2)cc1-c1ccc(C(=O)NCC2CC2)cc1 [GW775604] | 0% |
| CN(C1=C(c2ccccc2)C(=O)NC1=O)c1ccccc1 [SB-334860] | 0% |
| Cc1ccc(C(=O)NCC(N)=O)cc1-n1c(C)cc(OCc2ccc(F)cc2F)c(Br)c1=O | 0% |
| NCC(NC(=O)c1cc(-c2cn[nH]c2)c(-c2ccnc3[nH]ccc23)s1)c1ccccc1.O=C(O)C(F)(F)F.O=C(O)C(F)(F)F (centres unmarked) [GSK1325775] | 0% |
| CNc1ncnc2[nH]ncc12 [SKF-18355] | 0% |
| CCCCCc1nc2c(N)ncnc2n1CCCCC [SKF-97255] | 0% |
| C[C@@H](Oc1cc(-n2cnc3ccc(NC(=O)NC(C)(C)C)cc32)sc1C(N)=O)c1ccccc1Cl [GSK346294] | 6% |
| Cl.Oc1cccc(Nc2ccnc3cc(-c4ccncc4)ccc23)c1 [GW494601] | 46% |
| O=C1NC(=O)C(N2CCc3ccccc32)=C1c1cccc(Cl)c1 [SB-408010] | 23% |
| Cc1cn2c(=O)cc(N3CCOCC3)nc2n1Cc1cccc(Cl)c1Cl [GSK2334006] | 0% |
| N#Cc1c(N2CCOCC2)sc(-c2ccn[nH]2)c1-c1ccc(Cl)cc1 | 8% |
| CC(=O)Nc1ccc(COc2ccc(Nc3ccnc4cc(-c5ccccn5)ccc34)cc2)cc1.Cl [GW440148] | 0% |
| O=c1cc(N2CCOCC2)nc2n(Cc3cccc(C(F)(F)F)c3)ccn12 [GSK2297543] | 0% |
| Fc1ccc(-c2nn3c(OCC(F)(F)F)cccc3c2-c2ccncc2)cc1 [GW514784] | 31% |
| Cc1cccc(-c2nc(Nc3ccc4ncsc4c3)c3ccccc3n2)n1 [GW867588] | 0% |
